# Activity calls are given as the source filed them. The calls were made as follows, unless noted: active = hit-call score of the fitted dose curve at least 0.9, where 1 is the maximum; inactive = score below 0.9.
# Experiments:
# DIO2 (gene 1734) = assay: CCTE_GLTED_hDIO2: CCTE's human Deiodinase 2 (DIO2) Inhibition Assay, Great Lakes Toxicology and Ecology Division (GLTED) Lab (AID 2284050; active = hit-call score of the fitted dose curve at least 0.9, where 1 is the maximum)
# Procedure, shortened: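 hDIO2 enzyme + test chem, 3 h → free iodide from substrate; step 2: Sandell-Kolthoff (Ce IV reduction by As, iodide-catalysed), spectrophotometric read. Triplicate plates; DMSO = baseline.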
# [1] = CCTE_Shafer_MEA_dev_per_burst_interspike_interval: CCTE's Neural Network Formation Assay for Burst Interspike Interval, Shafer Lab (AID 2284044);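 also: mean spike spacing inside bursts as AUC over recordings on days 5 7 9 12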
# Description: (§1) CCTE_Shafer_MEA_dev assay is conducted using Axion Biosystems 48 well microelectrode array (MEA) plates and Maestro recording system. Each well of the MEA plate contains a grid of 16 microelectrodes embedded in the culture surface. Electrically active cells, such as neurons, can be cultured over the electrodes, and electrical activity in these cells can be recorded extracellularly. The spontaneous firing of neurons is captured from each electrode on a microsecond timescale providing both temporally and spatially precise data. […] The CCTE_Shafer_MEA_dev assay uses primary cultures of rat cortical neurons. Recordings are made on days post-plating 5, 7, 9 and 12. As these cultures mature over time, neural networks develop functional activity and form cohesive networks in which electrical activity can be highly coordinated. CCTE_Shafer_MEA_dev_per_burst_interspike_interval is 1 of 19 assay components of the CCTE_Shafer_MEA_dev assay. It measures the average time interval between spikes (action potential firings) within a single-electrode burst (temporally-clustered group of spikes) during a recording in a microelectrode array (MEA) using Axion Biosystems Maestro 768 channel amplifier with the AxIS adaptive spike detector. The mean inter-spike interval within bursts is averaged across the actively bursting electrodes to report a well-mean value. To collapse across multiple recordings made on days post-plating 5, 7, 9 and 12, the trapezoidal area-under-the-curve of the component is calculated.Data from the assay component CCTE_Shafer_MEA_dev_per_burst_interspike_interval was analyzed into 1 assay endpoint. This assay endpoint, CCTE_Shafer_MEA_dev_per_burst_interspike_interval, was analyzed in the negative analysis fitting direction relative to DMSO as the negative control and baseline of activity. Using a type of functional reporter, gain or loss-of-signal activity can be used to understand electrical activity.
# (§2) On the day prior to culture, each well was coated thoroughly with 150 uL of 0.05% polyethyleneimine (PEI, Sigma Cat P3143) in 50 mM HEPES (Sigma Cat H7523) at a pH of 8. The plate was incubated at 37C for one hour. PEI was rinsed out with 500 uL of sterile water three times. Plates were stored at 4C until the day of culture. This culture was plated at a seeding density of 1.5 x 10^5 cells/well on a 48-well MEA plate, prepared as described above. Cells were administered via a 25 uL media/laminin ([…]; Sigma Cat L2020-1MG) drop directly onto the microelectrode array, as adding the cells with the laminin results in better attachment than pre-coating with laminin. After 2 hours, an additional 475 uL of cortical media was added and the cells returned to the incubator. Exposure starts at day 0 of plating and is continued over twelve days of network development until the experiment is terminated. Cells are fed with fresh medium on DIV 5 and 9, following the recordings on those days. The entire volume of media in the well is exchanged and any vehicle or compound treatment is renewed. Complete details are found in OP-NHEERL/ISTD/SBB/TJS/2015-03-r0 (available on request, email shafer.tim@epa.gov). Measurement of the electrical activity is non-invasive, and recordings can be made from the same plate over multiple different days of the culture. In cortical neurons, this allows for the measurement of extracellular action potentials over the period during which networks form in the MEA plate.
# [2] = CCTE_Shafer_MEA_dev_burst_duration_mean: CCTE's Neural Network Formation Assay for Mean Burst Duration, Shafer Lab (AID 2284045);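 as to AC50: curve fitted for loss meaning shorter burst duration than DMSO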
# Procedure, shortened: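 Read-out: average first-to-last-spike interval within single-electrode bursts, averaged over bursting electrodes per well, then summarised as area under the curve across days 5, 7, 9 and 12. Developing rat cortical networks were exposed from day 0.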
# [3] = CCTE_Shafer_MEA_dev_interburst_interval_mean: CCTE's Neural Network Formation Assay for Mean Interburst Interval, Shafer Lab (AID 2284046);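 also: well-mean interburst interval of bursting electrodes as AUC over four recording days; curve fitted for decrease in interburst interval relative to DMSO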
# Description: as §1, with “CCTE_Shafer_MEA_dev_interburst_interval_mean” for “CCTE_Shafer_MEA_dev_per_burst_interspike_interval”, “consecutive single-electrode bursts (temporally-clustered groups of action” for “spikes (action”, “firing)” for “firings) within a single-electrode burst (temporally-clustered group of spikes)”, “inter-burst” for “inter-spike”, “interval” for “interval within bursts”, “CCTE_Shafer_MEA_dev_interburst_interval_mean,” for “CCTE_Shafer_MEA_dev_per_burst_interspike_interval,”
# as §2
# [4] = CCTE_Shafer_MEA_dev_inter_network_spike_interval_mean: CCTE's Neural Network Formation Assay for Mean Inter-network Spike Interval, Shafer Lab (AID 2284047)
# Procedure, shortened: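 Primary rat cortical neurons on PEI-coated 48-well MEAs (16 electrodes/well) were exposed from plating day 0 to DIV 12, with dosing renewed at DIV 5 and 9. Recordings at DIV 5, 7, 9, 12 were collapsed by trapezoidal AUC, loss-of-signal fit vs DMSO.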
# [5] = CCTE_Shafer_MEA_dev_network_spike_number: CCTE's Neural Network Formation Assay for Number of Network Spikes, Shafer Lab (AID 2284048);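 also: synchronized bursts across electrodes counted on days 5 7 9 12 and integrated as AUC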;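 as to AC50: fit as a loss of signal meaning fewer network spikes than DMSO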
# Procedure, shortened: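 Developing networks of primary rat cortical neurons are treated over 12 days starting at plating, with media and compound fully replaced on DIV 5 and 9. Network spike counts from four recording days are integrated as trapezoidal AUC.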
# [6] = CCTE_Shafer_MEA_dev_network_spike_peak: CCTE's Neural Network Formation Assay for Mean Number of Electrodes in Network Spike, Shafer Lab (AID 2284049);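 as to AC50: fitted for loss of signal meaning fewer electrodes in network spikes than DMSO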
# Description: as §1, with “CCTE_Shafer_MEA_dev_network_spike_peak” for “CCTE_Shafer_MEA_dev_per_burst_interspike_interval”, “number of electrodes participating at the peak of” for “time interval between spikes (action potential firings) within”, “network spike (the peak of a temporally-clustered” for “single-electrode burst (temporally-clustered”, “action potential firing across multiple electrodes)” for “spikes)”, “detector.” for “detector. The mean inter-spike interval within bursts is averaged across the actively bursting electrodes to report a well-mean value.”, “CCTE_Shafer_MEA_dev_network_spike_peak,” for “CCTE_Shafer_MEA_dev_per_burst_interspike_interval,”
# as §2
# [7] = CCTE_Shafer_MEA_dev_spike_duration_mean: CCTE's Neural Network Formation Assay for Mean Spike Duration, Shafer Lab (AID 2284051);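 also: mean network spike duration pooled as area under curve over DIV 5 to 12 recordings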;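 as to AC50: potency for a decrease in mean network spike duration versus DMSO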
# Procedure, shortened: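 Rat cortical primary cultures, 48-well MEA (16 electrodes/well); compound from plating, renewed DIV 5, 9. Network spike duration (AxIS adaptive detector) recorded DIV 5/7/9/12, combined as trapezoidal AUC; loss direction vs DMSO.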
# [8] = CCTE_Shafer_MEA_dev_network_spike_duration_std: CCTE's Neural Network Formation Assay for Standard Deviation of Network Spike Duration, Shafer Lab (AID 2284052);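 also: hits are decreases in network spike duration SD versus DMSO vehicle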
# Procedure, shortened: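 Rat cortical cultures, 1.5 x 10^5 cells/well, exposed continuously from plating to DIV 12 with media/compound renewal at DIV 5, 9. Spontaneous activity recorded DIV 5/7/9/12, AxIS adaptive spike detector; AUC across days; negative direction vs DMSO.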
# [9] = CCTE_Shafer_MEA_dev_per_network_spike_spike_number_mean: CCTE's Neural Network Formation Assay for Mean Number of Spikes in a Network Spike, Shafer Lab (AID 2284053);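 as to AC50: fitted as decrease in spikes per network spike relative to DMSO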
# Procedure, shortened: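 Rat cortical primary cultures on 48-well MEA; compound from day 0, re-dosed with full media change DIV 5, 9. Recorded DIV 5, 7, 9, 12; spikes in 0.05 s window at network-spike peak ÷ total network spikes; AUC; loss vs DMSO.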
compound,measurement,setting,value
CC(C)(C)c1csc(-c2cc3cc(OCc4ccccc4CC(=O)O)ccc3o2)n1,AC50,DIO2 (gene 1734),120 µM (active)
CCCCCCCCCCCC[N+](C)(C)C,AC50,DIO2 (gene 1734),96.4 µM (active)
CC(C)(c1cc(Br)c(O)c(Br)c1)c1cc(Br)c(O)c(Br)c1,outcome,[1],inactive
same,outcome,[2],inactive
same,outcome,[3],inactive
same,outcome,[4],inactive
same,outcome,[5],inactive
same,outcome,[6],inactive
same,AC50,DIO2 (gene 1734),48.6 µM (active)
same,outcome,[7],inactive
same,outcome,[8],inactive
same,outcome,[9],inactive
CN1C(=O)N(c2ccccc2Br)Cc2cnc(Nc3ccc4c(c3)OCC(CO)O4)nc21 (centres undefined),outcome,DIO2 (gene 1734),inactive
CC/C(=C(/CC)c1ccc(O)cc1)c1ccc(O)cc1,outcome,[1],inactive
same,outcome,[2],inactive
same,outcome,[3],inactive
same,outcome,[4],inactive
same,AC50,[5],0.077 µM (active)
same,AC50,[6],11.3 µM (active)
same,AC50,[7],15 µM (active)
same,outcome,[8],inactive
same,AC50,[9],5.65 µM (active)
Oc1ccccc1,outcome,[1],inactive
same,AC50,[2],6.18 µM (active)
same,outcome,[3],inactive
same,outcome,[4],inactive
same,outcome,[5],inactive
same,outcome,[6],inactive
same,outcome,[7],inactive
same,outcome,[8],inactive
same,outcome,[9],inactive
c1ccc2ccccc2c1,outcome,[1],inactive
same,outcome,[2],inactive
same,outcome,[3],inactive
same,outcome,[4],inactive
same,outcome,[5],inactive
same,outcome,[6],inactive
same,outcome,[7],inactive
same,outcome,[8],inactive
same,outcome,[9],inactive
CN(C[C@@H](CC[N+]12CCC(C3CCCCC3)(CC1)CC2)c1ccc(Cl)c(Cl)c1)C(=O)c1cc(C(F)(F)F)cc(C(F)(F)F)c1,AC50,DIO2 (gene 1734),37.8 µM (active)
CN1C(=O)CC[C@H]1c1cccnc1,outcome,[1],inactive
same,outcome,[2],inactive
same,outcome,[3],inactive
same,outcome,[4],inactive
same,outcome,[5],inactive
same,outcome,[6],inactive
same,outcome,[7],inactive
same,outcome,[8],inactive
same,outcome,[9],inactive
OC12N=C(c3ccccc3)SC1Cc1cc(Cl)ccc12 (centres undefined),AC50,DIO2 (gene 1734),72.5 µM (active)
O=C1O[C@H]([C@@H](O)CO)C(O)=C1O,outcome,[1],inactive
same,outcome,[2],inactive
same,outcome,[3],inactive
same,outcome,[4],inactive
same,outcome,[5],inactive
same,outcome,[6],inactive
same,outcome,[7],inactive
same,outcome,[8],inactive
same,outcome,[9],inactive
NC(=O)c1nc(-c2cccc(-c3cc(F)ccc3OCC(F)(F)C(F)(F)F)c2)n[nH]1,AC50,DIO2 (gene 1734),100 µM (active)
CCOC(=O)O[C@H](C)OC(=O)c1ccc2c(c1)cc(C(=O)NC1CCN(C(C)C)CC1)n2Cc1cc(-c2ccc(Cl)s2)on1,AC50,DIO2 (gene 1734),45.2 µM (active)
CN(C)C(=O)C1(N2CCCCC2)CCN(CC[C@@]2(c3ccc(Cl)c(Cl)c3)CN(C(=O)c3ccccc3)CCO2)CC1,AC50,DIO2 (gene 1734),73.9 µM (active)
Clc1ccccc1C(c1ccccc1)(c1ccccc1)n1ccnc1,outcome,[1],inactive
same,outcome,[2],inactive
same,outcome,[3],inactive
same,outcome,[4],inactive
same,outcome,[5],inactive
same,outcome,[6],inactive
same,outcome,[7],inactive
same,outcome,[8],inactive
same,outcome,[9],inactive
CCN(CC)C(=O)c1cc(S(=O)(=O)Cc2ccccc2)c(N2CCC(c3ccccc3)CC2)cc1N(CC)CCN(C)C,AC50,DIO2 (gene 1734),37 µM (active)
NCc1cccc(C2CCN(C(=O)c3ccc(C#Cc4ccccc4F)o3)CC2)c1,AC50,DIO2 (gene 1734),30.6 µM (active)
CCCCCCCCCCCCO,outcome,DIO2 (gene 1734),inactive
O=CCCCC=O,AC50,DIO2 (gene 1734),91.3 µM (active)
CCCCCCCCOC(=O)c1cc(O)c(O)c(O)c1,AC50,DIO2 (gene 1734),143 µM (active)
CN(C)c1ccc(C(=C2C=CC(=[N+](C)C)C=C2)c2ccc(N(C)C)cc2)cc1,AC50,DIO2 (gene 1734),134 µM (active)
CC(C)(C)c1cc(/C=C2\SC(N)=NC2=O)cc(C(C)(C)C)c1O,AC50,DIO2 (gene 1734),30.3 µM (active)
